In the library only some 12% were active in any assay of this set; here they are far more common.
JMJD2A Tudor = qHTS Assay for Inhibitors of JMJD2A-Tudor Domain. Potency, µM (series often up to 114 µM), for inactives: top-dose activity change, negative = inhibition, most hits filed as inhibitors. Lysine-specific demethylase 4A (Homo sapiens), O75164. AID 504339, 2011. AlphaScreen JMJD2A-Tudor / H3K4me3 peptide binding. 390,000 compounds, 4.4% hits; also: % is scaled to controls: 0 for no effect and ±100 for the full control effect; nearly all actives have a fitted effect of over 50% in size
HP1b binding inh = HTS for Inhibitors of HP1-beta Chromodomain Interactions with Methylated Histone Tails; AID 540317, 2011; Potency, µM (titrated, usually from 114 µM), for inactives: at the top dose activity change, negative = inhibition, actives largely listed as inhibitors; AlphaScreen HP1-beta / biotin-H3K9me3 peptide binding; 390,000 compounds, 0.56% hits; Chromobox protein homolog 1 (Homo sapiens), P83916; also: nearly all actives have a fitted effect of over 70% in size
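HP1-beta protein (50 nM final) preincubated 30 min at room temperature with biotinylated H3(1-18)K9me3 peptide (50 nM) in PBS pH 7.4, 0.01% Tween-20, then compound added for 30 min. AlphaScreen streptavidin donor/nickel chelate acceptor beads (10 ug/mL final), 30 min dark, luminescence read.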
G9a inh = qHTS Assay for Inhibitors of Histone Lysine Methyltransferase G9a; Potency, µM (titrated, usually from 102 µM), inactives show top-dose activity, negative = inhibition, usual class: inhibitors; G9a H3K9 monomethylation, AlphaScreen, 2 h; Histone-lysine N-methyltransferase EHMT2 (Homo sapiens), Q96KQ7; 350,000 compounds, 8.8% hits; also: % is scaled to controls: 0 for no effect and ±100 for the full control effect; nearly all actives have a fitted effect of over 75% in size
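AlphaScreen read-out: biotin-H3K9 peptide (500 nM) methylation by 20 nM enzyme with 20 uM SAM, 2 h at room temperature after 15 min compound preincubation; anti-monomethyl H3K9 antibody plus donor/acceptor beads, 10 min dark.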
L3MBTL1 block = qHTS Assay for the Inhibitors of L3MBTL1; AID 485360, 2010; Potency, µM (top dose mostly 57.1 µM), without a hit: at the top dose activity, negative = inhibition, usual class: inhibitors; AlphaScreen L3MBTL1–H3K9me1 peptide binding; 230,000 compounds, 0.66% hits; Lethal(3)malignant brain tumor-like protein 1 (Homo sapiens), Q9Y468; also: % is scaled to controls: 0 for no effect and ±100 for the full control effect; nearly all actives have a fitted effect of over 60% in size
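L3MBTL1 (50 nM) pre-complexed 30 min with biotinylated H3(1-15)K9me1 peptide (75 nM), then compounds added for 30 min at room temperature; AlphaScreen streptavidin donor/nickel chelate acceptor beads (10 ug/mL final) read after 30 min dark incubation.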
Sfp PPTase inh = qHTS Assay for Inhibitors of Bacillus subtilis Sfp phosphopantetheinyl transferase (PPTase). Biochemical Sfp PPTase activity, qHTS. 4'-phosphopantetheinyl transferase ffp (Bacillus subtilis), Q9F4F7. Potency, µM, for the others: largest response in the series, negative = inhibition, hits mostly inhibitors. 310,000 compounds, 3.5% hits;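 also: the enzyme is Sfp with the accession as filed and its product quenches rhodamine fluorescence; 0% = enzyme reaction without inhibitor and -100% = no enzyme wells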
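Buffer: 50 mM Hepes-Na pH 7.6, 10 mM MgCl2, 0.01% Nonidet P-40, 0.01% BSA. Enzyme 15 nM, pre-exposed to compound 15 min; substrates then added and fluorescence change tracked over 30 min.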
BAZ2B block = qHTS Assay for Inhibitors of BAZ2B. Bromodomain adjacent to zinc finger domain protein 2B (Homo sapiens), Q9UIF8. AlphaScreen BAZ2B-H3K14Ac peptide displacement. Potency, µM (highest dose often 114 µM), inactives show top-dose activity change, negative = inhibition, actives largely listed as inhibitors. 360,000 compounds, 4.4% hits; also: % is scaled to controls: 0 for no effect and ±100 for the full control effect; nearly all actives have a fitted effect of over 60% in size
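AlphaScreen luminescence quantifies BAZ2B engagement of H3K14Ac peptide; the protein and biotinylated peptide are both at 50 nM final, buffer PBS pH 7.4 with 0.01% Tween-20, all steps at room temperature.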
* marks the source's active call; other numbers are inactive results; ? = inconclusive; . = no result given; [ ] = another dose, or the depositor's remark. Calls follow the shape of the dose curve; as a rule, active = well fitted curve in the direction sought with a large enough effect; inconclusive = small, poorly fitted or top-dose-only effect, or another doubt; inactive = no such curve, though single readings can be large; an effect the other way counts as inactive or inconclusive. Potency is read from the fitted curve at half-maximal effect.

SMILES	JMJD2A Tudor	HP1b binding inh	G9a inh	L3MBTL1 block	Sfp PPTase inh	BAZ2B block
S=C(Nc1ccccc1)N1CCc2ccccc21	-25%	11%	19%[0.501 µM]	1%[2.29 µM]	5%	-6%
O=C(Cn1nc(Cl)nc1Cl)c1ccccc1	?	24%	13%	11%	14%	-5%
CC(OC(=O)CCCN=C1NS(=O)(=O)c2ccccc21)C(=O)N(C)c1ccccc1 (stereo not drawn)	0%	27%	40µM*	-1%	.	13%
Cc1cc(S(=O)(=O)N(Cc2ccccc2)Cc2ccc(N(C)C)cc2)ccc1-n1cnnn1	40µM*	-23%	8.9µM*	10%[11.4 µM]	-4%	-33%
O=C(NC1CCN(S(=O)(=O)c2ccc(F)cc2)CC1)c1cccc(F)c1	-15%	25%	18%	-4%	16%	1%
CC(C)(C)c1nc2sc3c(c2c(=O)o1)CCCC3	18%	49%	-9%	.	-7%	8%
Cc1nc(-c2ccccc2)sc1-c1n[nH]c(=S)n1C	10µM*	12%	3.5µM*	-5%	2%	79µM*
O=C(CCN1C(=O)/C(=C/c2ccccc2Cl)SC1=S)Nc1ccccn1	5%	37%	7.9µM*	.	15%	?
CN(CC(=O)Nc1ccc(Br)cc1)S(=O)(=O)c1cccc2nsnc12	-21%	21%	-21%[59 µM]	.	.	.
Cc1ccc(NC(=O)C(C)Sc2nc(=O)cc(N)n2-c2cccc(C)c2)cc1 (stereo not drawn)	-24%	7%	10%[59 µM]	.	.	0%
CCN1C(=O)[C@H]2[C@@H](c3ccc(-c4ccc(F)cc4)c(OC)c3)N[C@@](C)(C(=O)OC)[C@H]2C1=O	?	26%	?	-10%	.	56µM*
CC1CCc2nc(NC(=O)c3ccc(N4C(=O)CCC4=O)cc3)sc2C1 (stereo not drawn)	-12%	11%	-2%[12.7 µM]	.	4%	-9%
C=C1CCC(OC(C)=O)C2(C)CCC3C(C)C(=O)OC3C12O (stereo not drawn)	-6%	-2%	15%	.	13%	4%
Cc1nnc(C)n1/N=C/c1cccnc1	6%	42%	1%[59 µM]	.	20%	0%
CC(=O)c1c(C)c(C)c2n1CCn1c(C)ccc1-2	?	-10%	6.3µM*	.	-19%	?
CCc1ccc(-c2nc(CS(=O)CC(=O)NCc3ccccc3)c(C)o2)cc1 (stereo not drawn)	-12%	23%	28µM*	.	-5%	-15%
O=C(CSc1nncn1-c1ccccn1)Nc1cccc(Cl)c1	-3%	44%	-40%	11%	0%	-4%
CN1CCN(C(c2ccccc2)c2nnnn2Cc2ccccc2)CC1 (stereo not drawn)	-8%	14%	20%[59 µM]	-1%	15%	6%
CCCC(=O)NC(c1ccco1)c1cc(Cl)c2cccnc2c1O (stereo not drawn)	-24%	55%	18%[59 µM]	.	-1%	50µM*
Cc1occc1C(=O)NNC(=O)c1cccc(F)c1	-14%[11.4 µM]	25%	5%	1%	19%	-6%
COc1ccc2c(c1)-c1nc(/N=C/c3cccc(OC)c3O)sc1CC2	?	?	18µM*	-2%	-1%	50µM*
COc1ccc2nc(C)cc(N/N=C/c3cccc(OC)c3O)c2c1	50µM*	?	45µM*	-14%	?	45µM*
COc1ccc(NC(=O)CSc2n[nH]c(-c3ccco3)n2)cc1	-6%	56%	-2%[12.7 µM]	15%	-18%	?
O=C(c1ccco1)N1CCN(CCOCCOc2cccc3ccccc23)CC1	-23%	20%	?	.	11%	?
COC(=O)COc1cc(OCC(=O)OC)c2c(C)c(Cl)c(=O)oc2c1	-9%	20%	10µM*	7%	4%	-12%
SMILES	JMJD2A Tudor	HP1b binding inh	G9a inh	L3MBTL1 block	Sfp PPTase inh	BAZ2B block
CN(C)CCCN(C(=O)CCS(=O)(=O)c1ccccc1)c1nc2cc3c(cc2s1)OCO3	-21%	35%	.	.	-10%	-11%
O=C(CCS(=O)(=O)c1ccccc1)Nc1ccc(Cl)cn1	-20%	?	45µM*	.	5%	?
CCOC(=O)[C@H]1[C@H]2COc3ccc(Br)cc3[C@@H]2N2C(=O)CN(Cc3ccco3)C(=O)[C@@]12C	?	9%	7%[0.501 µM]	-4%	.	50µM*
O=C(CN1CC(=O)Nc2ccccc21)Nc1ccc(F)c(F)c1	-5%	51%	8.9µM*	.	40µM*	-1%
Cc1cc2ccccn2c1C(=O)c1ccc(F)cc1	47%	104%	40%[59 µM]	.	7%	17%
COc1ccc(NC(=O)CC(c2ccco2)C(C)C)cc1 (stereo not drawn)	-14%	13%	-1%[2.33 µM]	.	-1%	16%
O=C(Nc1ccc(NC(=O)C2CC2)cc1)c1cccs1	3%	21%	.	.	-9%	2%
Cc1cccnc1N(C(=O)Nc1ccccc1)C1=NCC(C)(C)S1	-27%	11%	56µM*	-1%	-2%	3%
Cc1oc(-c2ccccc2F)nc1CS(=O)(=O)CC(=O)NC1CCCC(C)C1C (stereo not drawn)	-20%	10%[57 µM]	39%	.	8%	-20%
Cn1c(-c2sc3cc(C(F)(F)F)cnc3c2-c2cccs2)n[nH]c1=S	-30%	2%	4µM*	-14%	-5%	-1%
CN(C)c1ccc(NC2=C(Cl)C(=O)c3ccccc3C2=O)cc1	6.3µM*	5µM*	2.2µM*	16µM*	?	2.5µM*
CC(C)C[C@@H](CN)NC(=O)c1nc[nH]c1C(=O)N[C@@H](Cc1ccccc1)C(=O)CNC[C@H](C)NC(=O)c1nc[nH]c1C(=O)N[C@@H](C)C(=O)O	79µM*	56%	.	.	.	.
COc1ccccc1C(=O)NC(=S)N1CCCc2ccccc21	?	-11%	10µM*	-18%	50µM*	?
O=c1ccc2ccc(Oc3ccc(Cl)cc3[N+](=O)[O-])cc2o1	?	-21%	32µM*	.	1%	?
Cc1ccc(CNC(=O)Nc2cc(C(=O)NCc3ccc(C(C)C)cc3)ccc2N2CCCC2)cc1	-24%	9%	9%[59 µM]	.	.	-23%
Cc1ccc2[nH]c(=O)c3cc(C(=O)NCCCN4CCC(C)CC4)sc3c2c1	1%	34%	8%[59 µM]	.	.	-1%
COc1ccc2c(c1)c1c(c(=O)n(-c3ccc(C)cc3)c(=O)n1CC(=O)c1ccc(Cl)cc1)n2C	5%	39%	7%[59 µM]	.	.	-4%
C=CCc1cccc(/C=N/NC(=O)CN2CCN(Cc3ccccc3)CC2)c1O	.	.	.	.	0%	.
CN(C)c1ccc(/C=C(\C#N)C(=O)c2ccccc2)cc1	17%	69%	10%	8%	-5%	15%
CCOc1ccccc1C(O)C1=CC(=O)c2ccccc2C1=O (stereo not drawn)	25µM*	-21%	.	.	.	.
CCC(C)NC(=O)C1CCN(C(=O)c2ccccc2)CC1 (stereo not drawn)	-12%	13%	.	-2%	12%	6%
COCCCn1c(=S)[nH]c2sc3c(c2c1=O)CCCC3	?	2%	8.9µM*	.	-24%	-4%

Screening results (PubChem)
